# Test results as given in the OligoGym collection.
# Tests used:
# Assay in all cases: pooled miR-30 sensor sort-seq; sequence = guide strand
# Conditions in all cases: shRNA
# RHOF = molecular target: RHOF
# RGS9 = molecular target: RGS9
# RHOH = molecular target: RHOH
# RHBDL3 = molecular target: RHBDL3
# RILPL1 = molecular target: RILPL1
# RIMKLA = molecular target: RIMKLA
# RIN3 = molecular target: RIN3
# RIT1 = molecular target: RIT1
# RNPC3 = molecular target: RNPC3
# RPL27 = molecular target: RPL27
# RPL19 = molecular target: RPL19
# RPS27 = molecular target: RPS27
# RPS28 = molecular target: RPS28
# RPS6KA5 = molecular target: RPS6KA5
# RTTN = molecular target: RTTN
# RYR2 = molecular target: RYR2
# SASH1 = molecular target: SASH1
# SC5DL = molecular target: SC5DL
# SASH3 = molecular target: SASH3
# SCAF4 = molecular target: SCAF4
# Also: reference of the scale not given here.
sequence,measurement,setting,value
TAGGTGATGGGCTCCAGCTGGG,sensor-assay potency score (higher = more potent),RHOF,-0.461
TTGTTTCTTGACTTCATTCGGA,sensor-assay potency score (higher = more potent),RGS9,0.389
TTGCCATCTATGTTGATCCAGC,sensor-assay potency score (higher = more potent),RGS9,-0.689
TTGTAGAGTGTAGTTAGTGAAA,sensor-assay potency score (higher = more potent),RHOH,-1.62
TAGCTGTCATAGTACCACTTGC,sensor-assay potency score (higher = more potent),RHBDL3,-0.706
TATCTGTCTGCTTTGTTCCTCT,sensor-assay potency score (higher = more potent),RGS9,-0.0404
TTTACCTTGACTTCATTCGGAT,sensor-assay potency score (higher = more potent),RGS9,0.0975
TGATCAAACAGGACTTTCCAGT,sensor-assay potency score (higher = more potent),RHBDL3,-0.423
TTGATGAGGACGTTGTCGTAGC,sensor-assay potency score (higher = more potent),RHOF,0.173
TAATGTAGCCTGTGTTCCCAGG,sensor-assay potency score (higher = more potent),RHBDL3,-0.768
TGTCATAGTACCACTTGCGGTC,sensor-assay potency score (higher = more potent),RHBDL3,-0.531
TAGAGAGCAGCTCGGATCTGTT,sensor-assay potency score (higher = more potent),RHOF,-0.736
TTCCTCAGGTCTGTCTTGCAGC,sensor-assay potency score (higher = more potent),RHOF,-0.598
TGACTTTGGACTGATCTCCATA,sensor-assay potency score (higher = more potent),RGS9,-0.742
TTCTTCAAGTTCAGGAATGAGT,sensor-assay potency score (higher = more potent),RHOH,-0.86
TTGCTGCCAACGGTCACGCTGG,sensor-assay potency score (higher = more potent),RHOF,-0.873
TAGGCCTCCGGGAAGGTCTCGG,sensor-assay potency score (higher = more potent),RHOH,-0.658
TTGGACTTGAGCTCGTTCCTCT,sensor-assay potency score (higher = more potent),RILPL1,-0.104
TTTGGCTTAAAGAAGCTTGTGT,sensor-assay potency score (higher = more potent),RILPL1,0.806
TCACACACCACAAAGGAGCCAT,sensor-assay potency score (higher = more potent),RIMKLA,0.0799
TATTCGAGCACCTCGGCCGAGC,sensor-assay potency score (higher = more potent),RIN3,-1.09
TAGTCCTCGCGGATGCGCCGGT,sensor-assay potency score (higher = more potent),RIMKLA,-0.762
ATCTCCTGCAGCATCTCCGTGC,sensor-assay potency score (higher = more potent),RIN3,-0.98
TTAGCCTCTTCCATACACTGTT,sensor-assay potency score (higher = more potent),RIT1,-0.476
TTGTTTGTCCACCACCTCCTTC,sensor-assay potency score (higher = more potent),RILPL1,-0.987
TCATCTATTAGAAACAGTGATA,sensor-assay potency score (higher = more potent),RILPL1,-1.01
TATAGTAGCGGTATGCAGCAGA,sensor-assay potency score (higher = more potent),RIT1,0.384
TAAGCTGTTTAAACTCACGAAC,sensor-assay potency score (higher = more potent),RIT1,-0.618
ATCAATGCCACAGAAGTCCATG,sensor-assay potency score (higher = more potent),RIMKLA,-1.18
TGTTTTGATGAGCTTCTCCAGG,sensor-assay potency score (higher = more potent),RIN3,-1.05
TTCCTTAATGGTGTATTCGAGC,sensor-assay potency score (higher = more potent),RIN3,-0.939
TAGGAAGCCAACATTAGCATTT,sensor-assay potency score (higher = more potent),RIMKLA,-1.24
TAGATGAGTTTGCAGGTCTTGA,sensor-assay potency score (higher = more potent),RIN3,-0.805
TGTCTAGCTGCTTCTTGCCGGG,sensor-assay potency score (higher = more potent),RIN3,-0.191
TTGCCAACAACTGGAACCGGAC,sensor-assay potency score (higher = more potent),RIN3,-1.3
TCCTGCAGCAAGAACACCTTGG,sensor-assay potency score (higher = more potent),RILPL1,-0.555
TAAATAAACATTTCTTTAGAGT,sensor-assay potency score (higher = more potent),RILPL1,-1.18
TAGCATTTGCCTCACACACCAC,sensor-assay potency score (higher = more potent),RIMKLA,-0.761
TTTCACTAGAGGTAGACCCACT,sensor-assay potency score (higher = more potent),RIMKLA,-0.539
TAAGTCTCTACTGACACAGTAG,sensor-assay potency score (higher = more potent),RIN3,-0.266
TTGATGGTATAGACGCTCTCTG,sensor-assay potency score (higher = more potent),RIMKLA,-0.814
TGTCTGACTGCACTGAGGGTGT,sensor-assay potency score (higher = more potent),RIMKLA,-0.858
AAGCATAGAGCCTATGACCTGG,sensor-assay potency score (higher = more potent),RIMKLA,0.485
TGAGAAGTTGACATCCTTGTGG,sensor-assay potency score (higher = more potent),RILPL1,0.201
TTGCGCTCCTTCTCGATGCGGT,sensor-assay potency score (higher = more potent),RILPL1,-0.346
TAATGTTGTAGCCAGGTTCGGG,sensor-assay potency score (higher = more potent),RIMKLA,-0.494
TTTGCCAACAACTGGAACCGGA,sensor-assay potency score (higher = more potent),RIN3,-0.35
TTGGACTCGACAGTCCTGGGAG,sensor-assay potency score (higher = more potent),RIMKLA,0.0465
TAACTGGTTCTCCTTGAGCTGC,sensor-assay potency score (higher = more potent),RIN3,-1.24
TAGCCTCTTCCATACACTGTTT,sensor-assay potency score (higher = more potent),RIT1,-0.898
TTTGATGAGCTTCTCCAGGATG,sensor-assay potency score (higher = more potent),RIN3,-0.966
TTGGCGCGGATCTCGTCGCGTT,sensor-assay potency score (higher = more potent),RILPL1,-1.09
TATTCGGTTTTCCTCTTCCATT,sensor-assay potency score (higher = more potent),RILPL1,-1.63
TCACTGTCTGACTGCACTGAGG,sensor-assay potency score (higher = more potent),RIMKLA,-1.83
TTCAGGGTGCATCTGCACCGAG,sensor-assay potency score (higher = more potent),RILPL1,-0.831
TTAGAAACAGTGATAGCCCTGG,sensor-assay potency score (higher = more potent),RILPL1,0.299
TTGAGCTGGGTCATCATGGTGC,sensor-assay potency score (higher = more potent),RIN3,0.23
TTCTTTATCATCTTCGACAGGG,sensor-assay potency score (higher = more potent),RNPC3,0.314
TTCTTCACGATGACAGCTTTGC,sensor-assay potency score (higher = more potent),RPL27,-0.801
ATTGACGACAGTTTTGTCCAAG,sensor-assay potency score (higher = more potent),RPL27,-1.31
AAGTCTTGATGATCTCCTCCTT,sensor-assay potency score (higher = more potent),RPL19,0.211
TCCTCTTCTCCTCTTCTGGAGA,sensor-assay potency score (higher = more potent),RPS27,-1.67
TTGTTCTTGCCTGTCTTGTATC,sensor-assay potency score (higher = more potent),RPL27,-1.8
TACAGGCTGTGATACATGTGGC,sensor-assay potency score (higher = more potent),RPL19,-1.14
TTGCGGATGATGGATCGGCTCG,sensor-assay potency score (higher = more potent),RPS28,-1.36
TTTTATAGCATCCTGGGCATTT,sensor-assay potency score (higher = more potent),RPS27,-0.741
ATTGGGGTCTAACCAGACCTTC,sensor-assay potency score (higher = more potent),RPL19,-1.59
TTTATCTTTGATCTCTTGGCGA,sensor-assay potency score (higher = more potent),RPL27,-0.218
TCGCTCTGACTCCAAAAGGGTG,sensor-assay potency score (higher = more potent),RPS28,-1.7
AGGATCTCTGAAGACATCCTTA,sensor-assay potency score (higher = more potent),RPL27,-1.41
TTCACATCCATGAAGTAGGAAT,sensor-assay potency score (higher = more potent),RPS27,-1.13
TGGTGATTTTATAGCATCCTGG,sensor-assay potency score (higher = more potent),RPS27,-1.63
TGTCCCTGAGAACCGGTCCTGC,sensor-assay potency score (higher = more potent),RPS28,-1.38
TGATGGATCGGCTCGTGTCGTC,sensor-assay potency score (higher = more potent),RPS28,-1.07
TGAAGGAACATCCTTCTGTAAG,sensor-assay potency score (higher = more potent),RPS27,-1.76
TTGTGCATGGCTAAAGACCGTG,sensor-assay potency score (higher = more potent),RPS27,-0.673
TTATCTTTGATCTCTTGGCGAT,sensor-assay potency score (higher = more potent),RPL27,-0.525
TTCTTCTTGTGTTTCCTCTTCT,sensor-assay potency score (higher = more potent),RPS27,0.637
ATTGGCTGTACCCTTCCGCTTA,sensor-assay potency score (higher = more potent),RPL19,-0.619
TTGCTTTTCCTCCTGTAGGCTG,sensor-assay potency score (higher = more potent),RPS27,-0.847
ATATCCACAGAGTACCTTGTGG,sensor-assay potency score (higher = more potent),RPL27,-0.336
TGGATCGGCTCGTGTCGTCCAT,sensor-assay potency score (higher = more potent),RPS28,-1.14
TTGGTGACCCTGGCCAGCTTGA,sensor-assay potency score (higher = more potent),RPS28,-1.2
TTTTACATTGCGGATGATGGAT,sensor-assay potency score (higher = more potent),RPS28,-0.481
TTTACATTGCGGATGATGGATC,sensor-assay potency score (higher = more potent),RPS28,-1.07
TACACTTTCACAAAAGATTTTA,sensor-assay potency score (higher = more potent),RPL27,-0.949
TTTCTGTGAACTCTTCTGCAAA,sensor-assay potency score (higher = more potent),RPS6KA5,-1.11
TGATTTTATAGCATCCTGGGCA,sensor-assay potency score (higher = more potent),RPS27,-0.287
TTCACGATGACAGCTTTGCGTC,sensor-assay potency score (higher = more potent),RPL27,-0.995
TAAGCCTTGCTTTTCCTCCTGT,sensor-assay potency score (higher = more potent),RPS27,0.376
TTCCTCTTCTCCTCTTCTGGAG,sensor-assay potency score (higher = more potent),RPS27,-0.516
TCGGCTCGTGTCGTCCATGAAT,sensor-assay potency score (higher = more potent),RPS28,-1.75
TTTCACATCCATGAAGTAGGAA,sensor-assay potency score (higher = more potent),RPS27,0.096
TGCACTGTCCCTGAGAACCGGT,sensor-assay potency score (higher = more potent),RPS28,-1.07
AATTCCACGCGCACCTGCGTGC,sensor-assay potency score (higher = more potent),RPS28,-0.771
TATCTTTGATCTCTTGGCGATC,sensor-assay potency score (higher = more potent),RPL27,-1.37
TCTCTCTTCAAACTTGACCTTG,sensor-assay potency score (higher = more potent),RPL27,-0.698
TTTAAGAGCAGGATCTCTGAAG,sensor-assay potency score (higher = more potent),RPL27,-0.365
TAGAGATTTCTGATTTTCCTGA,sensor-assay potency score (higher = more potent),RTTN,0.353
TTAATAACCAGCTCTCTTCTGT,sensor-assay potency score (higher = more potent),RTTN,0.265
TATGCTATGATTTTCTTCCAGA,sensor-assay potency score (higher = more potent),RYR2,-0.61
TAGTACATAGTGAACTGCGATG,sensor-assay potency score (higher = more potent),RYR2,-0.997
TAGCTTTCCGAGTCTTGCCGTT,sensor-assay potency score (higher = more potent),SASH1,-0.384
TTTCATTAATGCATGATCGAAG,sensor-assay potency score (higher = more potent),SC5DL,-0.355
TTTTAGGTTAATCCGATCCAGG,sensor-assay potency score (higher = more potent),SASH1,-1.32
TAAACTTAATCTCTCGACGGAC,sensor-assay potency score (higher = more potent),SC5DL,-0.573
TAACCTCTTAAACTTCACCGAC,sensor-assay potency score (higher = more potent),SASH1,-0.612
TATTTTTTAGACATTCTCTTTC,sensor-assay potency score (higher = more potent),SASH1,-0.235
TTGAATGAGCCGCCAATCCTAT,sensor-assay potency score (higher = more potent),SC5DL,-0.95
TAATGTACAATAACTCTTGAGT,sensor-assay potency score (higher = more potent),SASH1,-0.698
TTCTGGAATGTTATCATCCAGA,sensor-assay potency score (higher = more potent),SASH3,-1.05
ATCATCTTGCCCATCTTCCTGT,sensor-assay potency score (higher = more potent),SASH3,-0.431
TGATCTGGATCACATCTCCTTT,sensor-assay potency score (higher = more potent),SASH3,-1.14
TTAACCAAGATGTACAGACTTA,sensor-assay potency score (higher = more potent),SC5DL,-0.113
TTTACTATGTATCTTGACTGTA,sensor-assay potency score (higher = more potent),SC5DL,-0.0112
TGACCATCTGTAATCAGCCTTG,sensor-assay potency score (higher = more potent),SASH3,-0.932
TTCAGGTACAATCTGAGGGGGC,sensor-assay potency score (higher = more potent),SASH1,-0.224
TAACATTTTCTGCTACTGGGGC,sensor-assay potency score (higher = more potent),SCAF4,-0.447
TTTAATAGCAGCTTTAGTGATG,sensor-assay potency score (higher = more potent),SCAF4,-0.529
TTGAGCTTGAGTGAGTCTGTGT,sensor-assay potency score (higher = more potent),SASH1,0.495
